Results filed as inconclusive are left out. Entries that show only a call come without a potency. Active and inactive are the calls of the source. Calls follow the shape of the dose curve; as a rule, active = well fitted cell-killing curve with a large enough effect; inconclusive = small, poorly fitted or top-dose-only effect, or effect the other way; inactive = no such curve, though single readings can be large or run the other way.
Tests used:
[1] = Quantitative High-Throughput drug screen in 47 multiple myeloma cell lines against the NCATS MIPE library collection: FR4_PLB cell viability assay (AID 1918924; also: nearly all actives have a fitted effect of over 35% in size; also: potency is read from the fitted curve at half-maximal effect)
Procedure, shortened: (§1)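 Luminescent ATP measurement with CellTiter-Glo gives viability, scaled between DMSO-only wells (100%) and media-only wells (0%). Cells, 500 per well, faced library compounds for 48 hours at 37C.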

[2] = Quantitative High-Throughput drug screen in 47 multiple myeloma cell lines against the NCATS MIPE library collection: AMO1_DSMZ cell viability assay (AID 1918927; also: nearly all actives have a fitted effect of over 30% in size; also: potency is read from the fitted curve at half-maximal effect)
Procedure, shortened: as §1

[3] = Quantitative High-Throughput drug screen in 47 multiple myeloma cell lines against the NCATS MIPE library collection: Delta47_JCRB cell viability assay (AID 1918925; also: nearly all actives have a fitted effect of over 45% in size; also: potency is read from the fitted curve at half-maximal effect)
Procedure, shortened: as §1

[4] = Quantitative High-Throughput drug screen in 47 multiple myeloma cell lines against the NCATS MIPE library collection: EJM_DSMZ cell viability assay (AID 1918926; also: nearly all actives have a fitted effect of over 30% in size)
Procedure, shortened: as §1

[5] = Quantitative High-Throughput drug screen in 47 multiple myeloma cell lines against the NCATS MIPE library collection: ARP1_JJKsccF8 cell viability assay (AID 1918928; also: nearly all actives have a fitted effect of over 40% in size; also: potency is read from the fitted curve at half-maximal effect)
Procedure, shortened: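 Myeloma cells at 500 per well in 1536-well format treated with MIPE 4.0 library by pin transfer for 48 h at 37C, 5% CO2. Viability from ATP luminescence (CellTiter-Glo), normalized to DMSO (100%) and media-only (0%) wells.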

## C[C@]12CC[C@@H]3c4ccc(O)cc4CC[C@H]3[C@H]1CC[C@H]2O
[1]
  Potency: 16600 nM (active)
[2]
  Potency: 14800 nM (active)

## N#CC(=C(O)c1ccc(Cl)cc1Cl)c1nc2cc(Cl)ccc2c(=O)[nH]1
[3]
  Potency: inactive
[4]
  Potency: inactive
[2]
  Potency: 1050 nM (active)
[5]
  Potency: inactive

## C#CCC(Cc1cnc2nc(N)nc(N)c2n1)c1ccc(C(=O)N[C@@H](CCC(=O)O)C(=O)O)cc1 (some centres undefined)
[3]
  Potency: inactive
[2]
  Potency: inactive
[5]
  Potency: 46.9 nM (active)

## CN[C@H](CC(C)C)C(=O)N[C@H]1C(=O)N[C@@H](CC(N)=O)C(=O)N[C@@H]2C(=O)N[C@H]3C(=O)N[C@H](C(=O)N[C@H](C(=O)O)c4cc(O)cc(O)c4-c4cc3ccc4O)[C@H](O)c3ccc(c(Cl)c3)Oc3cc2cc(c3O[C@@H]2O[C@H](CO)[C@@H](O)[C@H](O)[C@@H]2O[C@H]2C[C@](C)(N)[C@H](O)[C@H](C)O2)Oc2ccc(cc2Cl)[C@H]1O
[1]
  Potency: inactive
[2]
  Potency: inactive
[5]
  Potency: inactive

## Cc1[nH]c(C=C2C(=O)Nc3ccccc32)c(C)c1CCC(=O)O
[3]
  Potency: 4690 nM (active)
[2]
  Potency: 1480 nM (active)

## C#C[C@]1(O)CC[C@@H]2[C@@H]3CCC4=CC(=O)CC[C@@H]4[C@H]3CC[C@@]21CC
[3]
  Potency: inactive
[4]
  Potency: inactive

## CC[C@H]1OC(=O)[C@H](C)[C@@H](O[C@H]2C[C@@](C)(OC)[C@@H](O)[C@H](C)O2)[C@H](C)[C@@H](O[C@@H]2O[C@@H](C)C[C@H](N(C)C)[C@@H]2O)[C@](C)(O)C[C@@H](C)C(=O)[C@H](C)[C@@H](O)[C@]1(C)O
[1]
  Potency: inactive
[4]
  Potency: inactive
[2]
  Potency: inactive
[5]
  Potency: inactive

## Cc1nc(NC(=O)N2CCC[C@@H]2C(N)=O)sc1-c1ccnc(C(C)(C)C(F)(F)F)c1
[3]
  Potency: 1660 nM (active)
[5]
  Potency: 418 nM (active)

## Cc1cn([C@@H]2O[C@H](CO)[C@@H](O)[C@H]2F)c(=O)[nH]c1=O
[3]
  Potency: inactive
[2]
  Potency: inactive

## Cc1noc(-c2ccc(CSCCC(=O)O)cc2)c1NC(=O)OC(C)c1ccccc1Cl (centres undefined)
[4]
  Potency: inactive
[5]
  Potency: inactive

## CN1[C@H]2CC(OC(=O)[C@@H](CO)c3ccccc3)C[C@H]1[C@H]1O[C@H]12 (some centres undefined)
[1]
  Potency: inactive
[4]
  Potency: inactive
[2]
  Potency: inactive
[5]
  Potency: inactive

## N=c1ccn2c(n1)O[C@H]1[C@@H](O)[C@@H](CO)O[C@H]12
[1]
  Potency: inactive
[4]
  Potency: inactive
[5]
  Potency: 332 nM (active)

## O=C1c2c(O)cccc2[C@@H]([C@@H]2O[C@H](CO)[C@@H](O)[C@H](O)[C@H]2O)c2cc(CO)cc(O)c21
[1]
  Potency: inactive
[4]
  Potency: inactive
[2]
  Potency: inactive
[5]
  Potency: inactive

## CCCCCCCCCCCC(CC1OC(=O)C1CCCCCC)OC(=O)C(CC(C)C)NC=O (centres undefined)
[4]
  Potency: inactive
[2]
  Potency: inactive
[5]
  Potency: inactive

## CC1(C)[C@H](O[C@H]2O[C@H](C(=O)O)[C@@H](O)[C@H](O)[C@H]2O[C@@H]2O[C@H](C(=O)O)[C@@H](O)[C@H](O)[C@H]2O)CC[C@@]2(C)[C@H]1CC[C@]1(C)[C@H]2C(=O)C=C2[C@H]3C[C@@](C)(C(=O)O)CC[C@]3(C)CC[C@]21C
[3]
  Potency: inactive
[2]
  Potency: inactive
[5]
  Potency: inactive

## NC(=O)c1ncn([C@@H]2O[C@H](CO)[C@@H](O)[C@@H]2O)c1N
[1]
  Potency: inactive
[4]
  Potency: inactive
[2]
  Potency: inactive
[5]
  Potency: inactive

## CC(C)Oc1ccc(C(=O)N[C@H](CNC(=O)CN(C)C)Cc2ccc(-c3cn4cccc([C@H](C)O)c4n3)cc2)cc1Cl
[1]
  Potency: 148 nM (active)
[2]
  Potency: 332 nM (active)
[5]
  Potency: 935 nM (active)

## CCN1CCN(C(=O)N[C@H](C(=O)N[C@@H]2C(=O)N3C(C(=O)O)=C(CSc4nnnn4C)CS[C@@H]23)c2ccc(O)cc2)C(=O)C1=O
[3]
  Potency: inactive
[4]
  Potency: inactive
[2]
  Potency: inactive
[5]
  Potency: inactive

From PubChem BioAssay (NCATS)
